# JMJD2A Tudor = qHTS Assay for Inhibitors of JMJD2A-Tudor Domain | AlphaScreen JMJD2A-Tudor / H3K4me3 peptide binding | Potency, µM (series often up to 114 µM), for the others: at the highest dose activity change, negative = inhibition, most hits filed as inhibitors | 390,000 tested, 4.4% active | AID 504339, 2011; also: % is scaled to controls: 0 for no effect and ±100 for the full control effect; nearly all actives have a fitted effect of over 50% in size
# Target sequence (O75164 whole entry, looked up, the tested form may be a part): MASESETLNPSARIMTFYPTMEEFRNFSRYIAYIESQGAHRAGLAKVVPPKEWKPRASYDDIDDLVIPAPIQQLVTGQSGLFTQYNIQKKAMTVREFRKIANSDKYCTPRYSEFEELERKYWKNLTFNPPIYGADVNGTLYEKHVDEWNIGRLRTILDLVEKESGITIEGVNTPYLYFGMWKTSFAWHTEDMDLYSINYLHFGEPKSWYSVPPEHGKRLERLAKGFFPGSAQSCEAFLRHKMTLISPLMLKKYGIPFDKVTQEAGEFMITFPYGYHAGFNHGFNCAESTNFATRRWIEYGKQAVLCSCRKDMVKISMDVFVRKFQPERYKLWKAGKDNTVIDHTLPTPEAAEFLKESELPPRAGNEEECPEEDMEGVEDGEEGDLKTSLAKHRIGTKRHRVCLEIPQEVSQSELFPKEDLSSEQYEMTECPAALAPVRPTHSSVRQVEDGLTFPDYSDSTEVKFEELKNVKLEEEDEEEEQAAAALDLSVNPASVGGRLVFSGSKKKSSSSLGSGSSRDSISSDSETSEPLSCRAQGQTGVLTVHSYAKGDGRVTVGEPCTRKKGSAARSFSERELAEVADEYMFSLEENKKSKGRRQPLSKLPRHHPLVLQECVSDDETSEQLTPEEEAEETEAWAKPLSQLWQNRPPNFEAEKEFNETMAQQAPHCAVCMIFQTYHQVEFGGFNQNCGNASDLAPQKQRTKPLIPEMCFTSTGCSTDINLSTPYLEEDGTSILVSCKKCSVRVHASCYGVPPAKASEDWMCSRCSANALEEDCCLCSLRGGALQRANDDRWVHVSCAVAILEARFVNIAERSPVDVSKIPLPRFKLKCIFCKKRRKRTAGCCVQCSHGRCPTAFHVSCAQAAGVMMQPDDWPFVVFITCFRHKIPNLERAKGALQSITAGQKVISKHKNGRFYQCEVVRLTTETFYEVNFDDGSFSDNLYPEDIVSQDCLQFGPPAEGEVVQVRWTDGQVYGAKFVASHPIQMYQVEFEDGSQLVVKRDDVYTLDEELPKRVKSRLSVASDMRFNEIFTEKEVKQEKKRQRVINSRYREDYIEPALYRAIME
# BAZ2B inh = qHTS Assay for Inhibitors of BAZ2B | Bromodomain adjacent to zinc finger domain protein 2B (Homo sapiens), Q9UIF8 | AlphaScreen BAZ2B-H3K14Ac peptide displacement | Potency, µM (series often up to 114 µM), inactives show at the top dose activity change, negative = inhibition, actives largely listed as inhibitors | 360,000 tested, 4.4% active; also: % is scaled to controls: 0 for no effect and ±100 for the full control effect; nearly all actives have a fitted effect of over 60% in size
#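 BAZ2B 50 nM plus b-H3(5-23)K14Ac 50 nM, PBS pH 7.4/0.01% Tween-20, 30 min RT; compound added (max 110 uM), 30 min RT; streptavidin donor/Ni-chelate acceptor beads 10 ug/mL final, 20 min dark; AlphaScreen read.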
# HP1b binding inh = HTS for Inhibitors of HP1-beta Chromodomain Interactions with Methylated Histone Tails | 390,000 tested, 0.56% active | Chromobox protein homolog 1 (Homo sapiens), P83916 | Potency, µM (top dose mostly 114 µM), inactives show at the top dose activity change, negative = inhibition, most hits filed as inhibitors | AlphaScreen HP1-beta / biotin-H3K9me3 peptide binding; also: nearly all actives have a fitted effect of over 70% in size
#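 AlphaScreen: HP1-beta (50 nM) preformed 30 min with biotin-H3(1-18)K9me3 peptide (50 nM) in PBS pH 7.4, 0.01% Tween-20. Compound added for 30 min at RT, then streptavidin donor/nickel chelate acceptor beads (10 ug/mL) for 30 min.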
# PLK1 PBD inh = qHTS for Inhibitors of PLK1-PDB (polo-like kinase 1 - polo-box domain): Primary Screen. Plk1 PBD binding of FITC phosphopeptide, fluorescence polarization. AID 720504, 2013. 360,000 tested, 2.8% active. Serine/threonine-protein kinase PLK1 (Homo sapiens), P53350. Potency, µM, without a hit: max response, negative = inhibition, actives largely listed as inhibitors; also: series mostly up to about 57 µM; % is scaled to controls: 0 for no effect and ±100 for the full control effect; nearly all actives have a fitted effect of over 65% in size
# Sfp PPTase inh = qHTS Assay for Inhibitors of Bacillus subtilis Sfp phosphopantetheinyl transferase (PPTase); Potency, µM, for inactives: largest response in the series, negative = inhibition, usual class: inhibitors; Biochemical Sfp PPTase activity, qHTS; 310,000 tested, 3.5% active; 4'-phosphopantetheinyl transferase ffp (Bacillus subtilis), Q9F4F7;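 also: the enzyme is Sfp with the accession as filed and its product quenches rhodamine fluorescence; 0% = enzyme reaction without inhibitor and -100% = no enzyme wells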
#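 Compounds were incubated with enzyme (final 15 nM) for 15 min at room temperature before substrate addition started the reaction. Fluorescence at 525 nm excitation, 598 nm emission was recorded immediately and after 30 minutes.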
# G9a block = qHTS Assay for Inhibitors of Histone Lysine Methyltransferase G9a; Histone-lysine N-methyltransferase EHMT2 (Homo sapiens), Q96KQ7; G9a H3K9 monomethylation, AlphaScreen, 2 h; Potency, µM (series often up to 102 µM), for the others: at the top dose activity, negative = inhibition, hits mostly inhibitors; 350,000 tested, 8.8% active; AID 504332, 2011; also: % is scaled to controls: 0 for no effect and ±100 for the full control effect; nearly all actives have a fitted effect of over 75% in size
#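 AlphaScreen read-out: biotin-H3K9 peptide (500 nM) methylation by 20 nM enzyme with 20 uM SAM, 2 h at room temperature after 15 min compound preincubation; anti-monomethyl H3K9 antibody plus donor/acceptor beads, 10 min dark.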
# * hit, by the source's call; ? = inconclusive; · = not tested or not shown; ! = not active in a repeat; [ ] = dose if it differs, or a comment. Rows were chosen to be rich in hits. Some 12% of all compounds tested hit in one or more screens of this group. Calls follow the shape of the dose curve; as a rule, active = well fitted curve in the direction sought with a large enough effect; inconclusive = small, poorly fitted or top-dose-only effect, or another doubt; inactive = no such curve, though single readings can be large; an effect the other way counts as inactive or inconclusive. Potency is read from the fitted curve at half-maximal effect.
SMILES,JMJD2A Tudor,BAZ2B inh,HP1b binding inh,PLK1 PBD inh,Sfp PPTase inh,G9a block
CN(C)c1ccc(C(CNS(=O)(=O)c2ccc(F)c(F)c2)c2c[nH]c3ccccc23)cc1 (stereo not given),22.4µM*,22.4µM*,31.6µM*,-2.6%,3.7%,39.8µM*
Cc1ccc(NC(=O)CCC(=O)NNS(=O)(=O)c2ccc(Cl)cc2)cc1C,-2.8%,-11.1%,42.1%,-6.5%,20.7%,-12.1%
c1ccc2c(N3CCNCC3)nc(-c3ccoc3)nc2c1,·,·,·,·,2.0%,·
CCCC1CC(C)(/C(C)=N\NC(N)=S)OC1=O (stereo not given),-0.7%,5.3%,44.2%,2.1%,-26.0%,14.0%[0.501 µM]
Cc1cc(CN2CCN(CC(=O)Nc3cc(C(F)(F)F)ccc3-n3cncn3)CC2)no1,-7.5%,8.8%,47.0%,2.4%,·,-9.8%[12.7 µM]
NC(Cc1ccc2nonc2c1)C(=O)O (stereo not given),8.91µM*,79.4µM*,-6.3%,-10.9%,?,12.6µM*
COc1ccc2c(n1)Sc1nc3ccccc3nc1N2,?,-1.1%,11.4%,-16.4%,-8.6%,15.3%
CN(C)CCCN(C(=O)c1cc(Cl)sc1Cl)c1nc2cc3c(cc2s1)OCO3,?,?,-0.3%,-14.0%,-5.2%,50.1µM*
O=C(Oc1ccccc1C(=S)N1CCOCC1)c1ccccc1,-5.3%,-1.9%,13.2%,?,-20.4%,44.7µM*
O=C(Nc1ccccc1F)c1nc(SCc2ccccc2F)ncc1Cl,5.3%,19.4%,73.3%,·,·,50.6%[59 µM]
CCCCOc1ccc(C2/C(=C(\O)c3ccc4c(c3)OCCO4)C(=O)C(=O)N2CCCN2CCOCC2)cc1 (stereo not given),-29.5%,-35.8%,-2.1%,-7.7%,2.7%,?
Cn1c(=O)c2cc(S(=O)(=O)NC(Cc3ccccc3)C(=O)NCc3ccco3)ccc2n(C)c1=O (stereo not given),-12.1%,-33.8%,33.5%,-1.6%,-0.3%,63.1µM*
Cc1cc(C(=O)N/N=C/c2c(CO)cnc(C)c2O)c2ccccc2n1,50.1µM*,25.1µM*,37.6%,-1.0%,12.0%,70.9%
COC(=O)c1ccc(CNC(=O)COC(=O)c2ccc(N(C)C)cc2)cc1,-20.8%,1.3%,0.3%,-7.5%,-7.6%,24.9%
O=C(CN1CCN(c2ccccc2)CC1)Nc1ccccc1Cl,-9.7%,?,27.5%,-0.4%,-0.9%,-40.1%
Cc1ccc(/C=N/Nc2nnc(Cl)c3ccccc23)cc1,-28.5%,?,22.3%,-16.4%,-25.7%,44.7µM*
O=C(NCCc1ccc(Cl)cc1)c1cccnc1,-19.9%,?,28.5%,-4.7%,-2.3%,56.2µM*
CCOC(=O)c1oc2cccc(OCC(O)CNC(C)C)c2c1C (stereo not given),-13.5%,-24.2%,5.1%,-14.1%,28.2µM*,?
CC(C)N1CCC2(CC1)C(C#N)=C(N)NC(S)=C2C#N,·,-9.7%,·,·,-9.2%,1.58µM*
O=C1C(=O)N(c2cccc(Cl)c2)C(c2ccccc2[N+](=O)[O-])/C1=C(\O)c1ccccc1 (stereo not given),?,79.4µM*,-7.7%,?,22.4µM*,28.2µM*
NC(=O)CC[C@@H]1NC(=O)[C@H](CO)NC(=O)c2cc([N+](=O)[O-])cc(I)c2NCCC[C@@H](C(N)=O)NC(=O)[C@H](Cc2ccc(O)cc2)NC1=O,-35.9%,?,13.5%,-9.3%,5.0%,50.1µM*
O=S(=O)(Nc1ccc(N2CCOCC2)cc1)c1ccc(F)cc1,-17.2%,-26.6%,-0.4%,2.2%,6.2%,?
CC(C)C[C@H](NC(=O)CCn1nnc2ccccc2c1=O)C(=O)O,?,-1.7%,15.9%,18.9µM*,23.3%,-5.0%
COc1ccc(CCn2c(=S)[nH]c3ccc(N4CCOCC4)cc3c2=O)cc1OC,-5.1%,-25.9%,-20.6%,?,-11.9%,17.8µM*
O=C(NCCc1ccc(Cl)cc1Cl)c1cccnc1,-11.0%,-3.5%,?,1.3%,1.2%,-2.9%
SMILES,JMJD2A Tudor,BAZ2B inh,HP1b binding inh,PLK1 PBD inh,Sfp PPTase inh,G9a block
O=C(O)C1C=Cc2ccccc2N1C(=O)c1ccccc1 (stereo not given) (tested in a mixture with another compound),-6.2%,·,27.7%,-4.9%,·,·
CCn1c(COc2ccc(C(C)C)cc2)nnc1SCC(=O)Nc1nccs1,-9.2%,-17.8%,24.3%,-9.1%,18.6%,10µM*
N[C@@H](Cc1ccc(F)cc1)C(=O)O,-25.5%,·,89.0%,-7.6%,·,10µM*!
[O-]/C(=C(\C(=S)Nc1cccc2ccccc12)[n+]1ccccc1)c1cccs1,79.4µM*,?,?,-20.1%,?,35.5µM*
OC(c1ccc(Cl)c(F)c1)c1ncc(-c2cccc(F)c2)[nH]1 (stereo not given),·,·,·,3.6%,·,·
CCOc1ccc(-c2nc(CSCC(=O)N3CCN(C(=O)c4ccco4)CC3)c(C)o2)cc1,-12.9%,-2.1%,33.5%,-0.8%,-12.3%,50.1µM*
CCOc1ccc(-c2nn(-c3ccccc3)cc2/C=C2\SC(=S)N(C3CCS(=O)(=O)C3)C2=O)cc1 (stereo not given),-33.3%,-25.2%,-15.9%,?,12.8%,?
Cc1ccc(CS(=O)(=O)c2ncc(Cl)c(C(=O)Nc3nnc(C(C)C)s3)n2)cc1,?,-12.6%,32.9%[57 µM],?,?,44.7µM*
C[N+](C)(C)CC(=O)N/N=C/c1c2ccccc2cc2ccccc12,?,56.2µM*,42.1%,-18.5%,-2.1%,35.5µM*
O=C(NCCc1cccs1)C12CN(Cc3ccccc3)CC1C(c1cccc([N+](=O)[O-])c1)=NO2 (stereo not given),?,-0.4%,?,-6.3%,-18.9%,-36.2%[12.7 µM]
Cc1ccc(S(=O)(=O)NN=Cc2c(O)ccc3ccccc23)cc1,·,·,·,-13.2%,·,·
O=C(Nc1cc(S(=O)(=O)N2CCOCC2)ccc1O)c1ccc2c(c1)S(=O)(=O)c1ccccc1C2=O,?,?,?,10.6µM*,20µM*,4.47µM*
CCOC(=O)c1ccc(NC(=O)CC2OCCN(CC)C2=O)cc1 (stereo not given),-25.2%,-16.1%,29.4%,-6.2%,-6.9%,?
CCN(CC)c1ccc2c(Cl)c(Br)c(=O)oc2c1,103.8%[57.1 µM],163.3%,465.9%,-20.4%,56.2µM*,9.5%[0.0925 µM]
CC(C)Sc1ncc(Cl)c(C(=O)N(Cc2ccc(N(C)C)cc2)C2CCS(=O)(=O)C2)n1 (stereo not given),56.2µM*,44.7µM*,?,·,·,?
Cc1ccc2occ(CC(=O)N3CCN(c4cccc(Cl)c4)CC3)c2c1,-11.1%,-4.8%,3.1%,·,·,6.8%[59 µM]
O=C1/C(=C/c2ccco2)Cc2ccccc21,-30.7%,?,-19.7%,-7.5%,-9.9%,?

# High-throughput results from PubChem.
